# In PubChem BioAssay:
# Records with an inconclusive call do not appear. This is one part of the list. Activity calls are given as the source filed them.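 The calls were made as follows, unless noted: active = inhibition above 50%; inactive = the rest.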
# Tests used:
# [1] = biological target: Regulator of G-protein signaling 16 (Homo sapiens) (UniProt O15492); test: small molecules altering RGS protein interactions with GNAO1 – biochemical, multiplexed beads, flow cytometry, RGS4/7/8/16/19, primary screen (AID 1504); details: multiplexed bead flow cytometry, measured here: RGS16 interaction, at 10 µM;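 also: fluorescently labeled Galpha-o bound to GDP with aluminium fluoride binding biotinylated RGS beads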
# [2] = biological target: Regulator of G-protein signaling 19 (Homo sapiens) (UniProt P49795); test: as above; details: multiplexed bead flow cytometry, measured here: RGS19 interaction, at 10 µM
# [3] = biological target: Regulator of G-protein signaling 7 (Homo sapiens) (UniProt P49802); test: as above; details: multiplexed bead flow cytometry, measured here: RGS7 interaction, at 10 µM
# [4] = biological target: Regulator of G-protein signaling 8 (Homo sapiens) (UniProt P57771); test: as above; details: multiplexed bead flow cytometry, measured here: RGS8 interaction, at 10 µM
# [5] = interference with biotin-avidin bead interaction – biochemical, flow cytometry, bead-based, counter-screen for RGS protein interaction modulators (AID 1783); details: streptavidin beads, fluorescein-biotin binding; at 10 µM, stronger effect = higher value;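 also: median green fluorescence of gated singlet beads compared with DMSO control wells; 0% = DMSO wells and 100% = complete loss of bead fluorescence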
# [6] = biological target: Guanine nucleotide-binding protein G(o) subunit alpha (Homo sapiens) (UniProt P09471); test: retest of RGS8-Galphao interaction hits – biochemical, multiplexed bead flow cytometry, single concentration, confirmation (AID 1836; in the data active = binding response below about 72% or above about 130%; inactive = in between;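 also: Galphao activated as GDP AlF4 complex before binding bead RGS8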); details: bead-based flow cytometry RGS8-Galphao binding, fluorescence; at 10 µM; actives lie on both sides
# Guanine nucleotide-binding protein G(o) subunit alpha (Homo sapiens), sequence (P09471 whole entry, looked up): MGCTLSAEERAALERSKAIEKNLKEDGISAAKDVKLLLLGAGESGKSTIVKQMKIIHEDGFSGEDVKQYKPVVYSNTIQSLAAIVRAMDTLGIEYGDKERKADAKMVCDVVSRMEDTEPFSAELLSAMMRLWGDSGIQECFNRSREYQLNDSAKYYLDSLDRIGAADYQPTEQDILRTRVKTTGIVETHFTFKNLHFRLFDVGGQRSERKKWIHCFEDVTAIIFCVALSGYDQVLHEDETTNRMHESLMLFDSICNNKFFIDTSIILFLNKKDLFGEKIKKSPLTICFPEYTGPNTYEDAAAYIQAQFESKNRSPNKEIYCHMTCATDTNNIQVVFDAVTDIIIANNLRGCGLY
# [7] = biological target: Guanine nucleotide-binding protein G(o) subunit alpha (Homo sapiens) (UniProt P09471); test: retest of RGS7-Galphao interaction hits – biochemical, multiplexed bead flow cytometry, single concentration, confirmation (AID 1837; in the data active = response below about 75% or above about 130%; inactive = in between;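 also: fluorescent Galphao activated with GDP and aluminum fluoride binding bead-coupled RGS7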); details: bead-based flow cytometry RGS7-Galphao binding; at 10 µM; actives lie on both sides
# [8] = biological target: Regulator of G-protein signaling 16 (Homo sapiens) + Guanine nucleotide-binding protein G(o) subunit alpha (Homo sapiens) (UniProt O15492+P09471); test: RGS16 and Galphao interaction regulators – biochemical, single concentration, multiplexed bead flow cytometry, confirmation (AID 1838; in the data active = response below about 74% or above about 130%; inactive = in between;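 also: Galphao activated as the GDP aluminium fluoride complex binding bead-coupled RGS16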); details: bead-based flow cytometry, at 10 µM, actives lie on both sides
# Regulator of G-protein signaling 16 (Homo sapiens) + Guanine nucleotide-binding protein G(o) subunit alpha (Homo sapiens), sequence (O15492 whole entry, looked up): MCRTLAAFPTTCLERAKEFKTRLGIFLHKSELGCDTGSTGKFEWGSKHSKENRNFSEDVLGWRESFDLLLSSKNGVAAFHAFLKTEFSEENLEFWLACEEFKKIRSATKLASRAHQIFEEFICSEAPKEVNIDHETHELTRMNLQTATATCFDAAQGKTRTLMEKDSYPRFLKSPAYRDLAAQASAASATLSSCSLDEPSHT
# Regulator of G-protein signaling 16 (Homo sapiens) + Guanine nucleotide-binding protein G(o) subunit alpha (Homo sapiens), sequence (P09471 whole entry, looked up): as the sequence (P09471 whole entry, looked up) above
# [9] = biological target: Guanine nucleotide-binding protein G(o) subunit alpha (Homo sapiens) (UniProt P09471); test: RGS4 and Galphao interaction regulators – biochemical, single concentration, multiplexed bead flow cytometry, confirmation (AID 1840; in the data active = binding response below about 74% or above about 130%; inactive = in between); details: at 10 µM, actives lie on both sides
# [10] = biological target: Guanine nucleotide-binding protein G(o) subunit alpha (Homo sapiens) + Regulator of G-protein signaling 19 (Homo sapiens) (UniProt P09471+P49795); test: RGS19 interaction with Gαo, hit retest – biochemical, single point, multiplexed bead flow cytometry, confirmation (AID 1841; in the data active = response below about 50% or above about 160%; inactive = in between;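 also: 100% = no compound control and 0% = blank background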); details: bead-based flow cytometry RGS19-Galphao binding; at 10 µM; actives lie on both sides
# Guanine nucleotide-binding protein G(o) subunit alpha (Homo sapiens) + Regulator of G-protein signaling 19 (Homo sapiens), sequence (P09471 whole entry, looked up): as above
# Guanine nucleotide-binding protein G(o) subunit alpha (Homo sapiens) + Regulator of G-protein signaling 19 (Homo sapiens), sequence (P49795 whole entry, looked up): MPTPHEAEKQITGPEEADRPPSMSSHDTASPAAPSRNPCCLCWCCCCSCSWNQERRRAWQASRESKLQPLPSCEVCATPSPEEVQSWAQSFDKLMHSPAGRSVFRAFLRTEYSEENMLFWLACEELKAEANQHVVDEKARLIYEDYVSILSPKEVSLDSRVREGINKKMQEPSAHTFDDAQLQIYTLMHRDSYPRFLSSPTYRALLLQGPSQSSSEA
# [11] = rapamycin-like changes in RPL19A-GFP expression – cell-based, S. cerevisiae, multiplex flow cytometry, primary screen (AID 1862; in the data active = percent of DMSO control GFP below about 86%;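 also: lower values mimic rapamycin by blocking the RPL19A rise seen in DMSO cells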); details: S. cerevisiae RPL19A-GFP strain, flow cytometry fluorescence, 3 h; at 10 µM; stronger effect = lower value
# [12] = TOR pathway GLN3 branch reporter MEP2-GFP changes – S. cerevisiae, multiplex flow cytometry, primary screen (AID 1867;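 active = GFP response, as percent of the DMSO control, above the screen-wide mean plus 3 SD, about 139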;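 also: median GFP channel fluorescence of barcode-gated MEP2-GFP cells measured by flow cytometry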); details: S. cerevisiae MEP2-GFP strain, 3 h, at 10 µM, stronger effect = higher value, 100% means same as DMSO wells
# [13] = TOR pathway RTG branch CIT2 reporter changes – S. cerevisiae, GFP fusion, multiplex flow cytometry, primary screen (AID 1870;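 active = percent response above a set limit, the screen-wide mean plus 3 SD, cut at about 130% in these data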;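 also: barcoded CIT2-GFP strain pooled with four other GFP strains with rapamycin as positive control; median GFP fluorescence per well over plate mean of DMSO wells so 100% = DMSO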); details: S. cerevisiae CIT2-GFP expression, 3 h, at 10 µM, stronger effect = higher value
# [14] = TOR pathway LAP4-GFP level changes – S. cerevisiae, multiplex flow cytometry, primary screen (AID 1873;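 active = GFP signal, as percent of the solvent control, above the screen mean plus 3 SD, about 149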); details: S. cerevisiae LAP4-GFP expression, 3 h, at 10 µM, stronger effect = higher value
# [15] = yeast AGP1-GFP level changes, GLN3 branch – cell-based, multiplex flow cytometry, S. cerevisiae, primary screen (AID 1887;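 active = GFP signal above the screen-wide mean plus 3 SD, that is over about 124.5% of the solvent control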;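 also: AGP1-GFP fusion strain of S. cerevisiae within a five-strain barcoded multiplex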); details: 3 h, at 10 µM, stronger effect = higher value
# [16] = hit retest on RPL19A-GFP reporter strain – cell-based, S. cerevisiae, flow cytometry, cherry picks, mother/daughter gates, confirmation (AID 2270;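 active = GFP response below 50% of the DMSO control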); details: 3 h, at 10 µM, stronger effect = lower value, 100 = same GFP as DMSO wells
# [17] = yeast TOR pathway reporter LAP4-GFP change – cell-based, cherry picks, flow cytometry, mother/daughter gates, confirmation (AID 2271;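 active = GFP response above 150% of the DMSO control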;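 also: ratio of sample to DMSO plate mean so 100% equals DMSO level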); details: S. cerevisiae LAP4-GFP strain, 3 h, at 10 µM, stronger effect = higher value, 100 means same as DMSO control
# [18] = TOR pathway reporter MEP2-GFP, retest of hits – S. cerevisiae, flow cytometry GFP, cherry picks, confirmation (AID 2272;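 active = GFP response above 150% of the DMSO control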;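 also: ratio of well signal to plate DMSO mean so 100% equals DMSO level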); details: S. cerevisiae MEP2-GFP strain, 3 h, at 10 µM, stronger effect = higher value
# [19] = TOR pathway CIT2 reporter hit retest – S. cerevisiae, GFP fusion, cherry picks, mother/daughter gates, confirmation (AID 2274;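 active = GFP response above 150% of the DMSO level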); details: S. cerevisiae CIT2-GFP strain, flow cytometry, 3 h, at 10 µM, stronger effect = higher value
# [20] = reduced mouse 2C T cell binding to pMHC/ICAM-1 vesicles – MLPCN validation set, flow cytometry, LFA-1/ICAM-1 modulator project, pilot screen (AID 2523;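 active = response below a set limit, under 55% cells CD8-positive and vesicle-bound, and CD8 cells' 90th-percentile brightness under 279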;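 as to vesicle binding response: mean PE anti-B7-1 fluorescence of CD8+ cells relative to row control; 100% = QL9-loaded vesicles with DMSO vehicle in the same plate row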); details: 2C mouse CD8+ T cells, at 7 µM, stronger effect = lower value; double positive events: measured here: CD8+/vesicle+ event percentage
# [21] = measured here: daughter cell gate
# [22] = measured here: mother cell gate
# [23] = measured here: daughter cell gate response
# [24] = measured here: mother cell gate response
smiles,measurement,setting,value
COc1cc(C2/C(=C(\O)c3ccc4c(c3)CC(C)O4)C(=O)C(=O)N2Cc2ccco2)ccc1O (stereo unspecified),RGS16–Galpha-o binding response,[1],-10.7%
same,RGS19–Galpha-o binding response,[2],178%
same,RGS7–Galpha-o binding response,[3],17.7%
same,RGS8–Galpha-o binding response,[4],12.8%
same,inhibition,[5],1.5% (inactive)
same,binding response (% of control),[6],106% (inactive)
same,response (percent of control binding),[7],110% (inactive)
same,response (% of control binding),[8],109% (inactive)
same,binding response (% of control),[9],106% (inactive)
same,response (percent of control binding),[10],106% (inactive)
Cn1c(=O)c2c(n(Cc3ccccc3)c1=O)NC(=O)C2CC(=O)N1CCc2ccccc2C1 (stereo unspecified),RGS16–Galpha-o binding response,[1],-1.02%
same,RGS19–Galpha-o binding response,[2],241%
same,RGS7–Galpha-o binding response,[3],13.5%
same,RGS8–Galpha-o binding response,[4],12.1%
same,inhibition,[5],0.9% (inactive)
same,binding response (% of control),[6],100% (inactive)
same,response (percent of control binding),[7],112% (inactive)
same,response (% of control binding),[8],95.4% (inactive)
same,binding response (% of control),[9],105% (inactive)
same,response (percent of control binding),[10],102% (inactive)
COc1ccccc1-n1c(-c2cc(-c3ccco3)[nH]n2)n[nH]c1=S,RGS16–Galpha-o binding response,[1],-1.14%
same,RGS19–Galpha-o binding response,[2],531%
same,RGS7–Galpha-o binding response,[3],-527%
same,RGS8–Galpha-o binding response,[4],6.3%
same,inhibition,[5],0.5% (inactive)
same,binding response (% of control),[6],83.6% (inactive)
same,response (percent of control binding),[7],99.5% (inactive)
same,response (% of control binding),[8],82.6% (inactive)
same,binding response (% of control),[9],98.3% (inactive)
same,response (percent of control binding),[10],68.6% (inactive)
Nc1[nH]c(=O)ncc1F,percent of DMSO control GFP,[11],84.2% (active)
same,GFP response vs DMSO,[12],107% (inactive)
same,percent response of DMSO control,[13],87.1% (inactive)
same,GFP response vs DMSO,[14],113% (inactive)
same,"GFP response, % of DMSO",[15],80.8% (inactive)
same,GFP response vs DMSO,[16],74.7% (inactive)
same,GFP response vs DMSO,[16]; [21],70.4%
same,GFP response vs DMSO,[16]; [22],78.1%
same,GFP response relative to DMSO,[17],107% (inactive)
same,GFP response relative to DMSO,[17]; [23],95%
same,GFP response relative to DMSO,[17]; [24],111%
same,GFP response vs DMSO,[18],106% (inactive)
same,"GFP response, % of DMSO",[19],80.6% (inactive)
same,"GFP response, % of DMSO",[19]; [21],79.7%
same,"GFP response, % of DMSO",[19]; [22],81.6%
same,double positive events,[20],61.3%
same,vesicle binding response,[20],142% (inactive)
O=C(O)CCNC(=O)c1ccccc1,percent of DMSO control GFP,[11],90% (inactive)
same,GFP response vs DMSO,[12],151% (active)
same,percent response of DMSO control,[13],101% (inactive)
same,GFP response vs DMSO,[14],82% (inactive)
same,"GFP response, % of DMSO",[15],91% (inactive)
same,GFP response vs DMSO,[16],98.7% (inactive)
same,GFP response vs DMSO,[16]; [21],97.5%
same,GFP response vs DMSO,[16]; [22],98.1%
same,GFP response relative to DMSO,[17],103% (inactive)
same,GFP response relative to DMSO,[17]; [23],102%
same,GFP response relative to DMSO,[17]; [24],103%
same,GFP response vs DMSO,[18],102% (inactive)
same,"GFP response, % of DMSO",[19],97.8% (inactive)
same,"GFP response, % of DMSO",[19]; [21],98.3%
same,"GFP response, % of DMSO",[19]; [22],98%
same,double positive events,[20],65.7%
same,vesicle binding response,[20],186% (inactive)
CC(=O)[C@@]1(O)CC[C@H]2[C@@H]3C[C@H](C)C4=CC(=O)CC[C@]4(C)[C@H]3CC[C@@]21C,percent of DMSO control GFP,[11],90.2% (inactive)
same,GFP response vs DMSO,[12],114% (inactive)
same,percent response of DMSO control,[13],96.6% (inactive)
same,GFP response vs DMSO,[14],78.1% (inactive)
same,"GFP response, % of DMSO",[15],96.6% (inactive)
same,GFP response vs DMSO,[16],94.8% (inactive)
same,GFP response vs DMSO,[16]; [21],96.1%
same,GFP response vs DMSO,[16]; [22],95.1%
same,GFP response relative to DMSO,[17],94.1% (inactive)
same,GFP response relative to DMSO,[17]; [23],92.8%
same,GFP response relative to DMSO,[17]; [24],92.9%
same,GFP response vs DMSO,[18],92% (inactive)
same,"GFP response, % of DMSO",[19],98.3% (inactive)
same,"GFP response, % of DMSO",[19]; [21],101%
same,"GFP response, % of DMSO",[19]; [22],96.1%
same,double positive events,[20],72%
same,vesicle binding response,[20],363% (inactive)
